Data as given in PubChem BioAssay (NCI).
The panel holds about 79,000 compounds, 15% with a hit somewhere; the sample as a whole holds those more often. A number with no mark means an inactive call. Activity calls are given as the source filed them. Rule as the data show it: active = growth inhibition above about 70%; inactive = the rest.

Assays:
[1] = NCI Yeast Anticancer Drug Screen. Data for the rad50 strain (AID 155);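 also: 0% = growth of vehicle-only cultures of the same strain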; conditions: S. cerevisiae rad50 strain growth inhibition; at 50.0 µM; stronger effect = higher value
Summary of the method: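 Cells are treated with compound, grown, and their growth is then scored against vehicle-only cultures of the same repair-deficient yeast strain.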

[2] = NCI Yeast Anticancer Drug Screen. Data for the mec2-1 strain (AID 157); conditions: S. cerevisiae mec2-1 strain, at 50.0 µM, stronger effect = higher value
Summary of the method: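 Growth inhibition is read against vehicle-treated controls after compound exposure of the mec2-1 yeast strain, which is defective in DNA damage repair or cell cycle control.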

[3] = NCI Yeast Anticancer Drug Screen. Data for the sgs1 mgt1 strain (AID 161);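 also: 0% = growth of cultures given vehicle only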; conditions: S. cerevisiae sgs1 mgt1 strain, at 50.0 µM, stronger effect = higher value
Summary of the method: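 Yeast cells carrying a defined DNA-repair defect were exposed to test compounds. Growth inhibition was measured relative to vehicle-treated controls.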

[4] = NCI Yeast Anticancer Drug Screen. Data for the cln2 rad14 strain (AID 165);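 also: 0% = growth equal to vehicle treated cultures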; conditions: S. cerevisiae cln2 rad14 strain, at 50.0 µM, stronger effect = higher value
Summary of the method: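 Growth inhibition, relative to vehicle-treated controls, is the read-out. The test organism is a yeast strain with defined genetic alterations, cln2 rad14.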

[5] = NCI Yeast Anticancer Drug Screen. Data for the bub3 strain (AID 167); conditions: S. cerevisiae bub3 mutant strain, at 50.0 µM, stronger effect = higher value
Summary of the method: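 Part of a panel of yeast mutants defective in DNA damage repair or cell cycle regulation. Each strain is grown with compound, and inhibition is calculated relative to solvent-treated cultures.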

[6] = NCI Yeast Anticancer Drug Screen. Data for the mlh1 rad18 strain (AID 175); conditions: S. cerevisiae mlh1 rad18 strain growth inhibition; at 50.0 µM; stronger effect = higher value
Summary of the method: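 Cells of a genetically altered yeast strain, deficient in DNA damage repair, were treated with compound. Their growth was then compared with that of vehicle-treated cultures to give inhibition.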

| SMILES | growth inhibition [1] | growth inhibition [2] | growth inhibition [3] | growth inhibition [4] | growth inhibition [5] | growth inhibition [6] |
| --- | --- | --- | --- | --- | --- | --- |
| CC1=CC(=O)CCC1c1ccccc1 (stereo unspecified) | -52.6% | -4.75% | -19.8% | 0.8% | -10.4% | -5.95% |
| CCOC(=O)C1C2CCCC(=O)C21 (stereo unspecified) | 9% | -4.5% | 3.9% | -56.8% | 12.1% | 3.3% |
| C[N+]1(C)C/C(=C\c2ccncc2)C(=O)/C(=C/c2ccncc2)C1 | 0.3% | -2.45% | 14.3% | 5.3% | 1.1% | -10.2% |
| O=C(NO)/C(CC(=O)c1ccccc1O)=N\O | -5.4% | -21.6% | -11.2% | -2.05% | -4.15% | -7.75% |
| COc1c(OCC(O)CN2CCCCC2)c2c(C)coc2c2ccoc12 (stereo unspecified) | 34.5% | 18.6% | 16.1% | 9.25% | 4.15% | 23.1% |
| O=C(NC(Cc1ccccc1)C(=O)O)c1ccccc1 (stereo unspecified) | 4% | 4.9% | 24.1% | -1.6% | 6.7% | 1.55% |
| Nc1ccc(N=Nc2ccc(N)cc2)cc1 | 12.7% | 6.5% | -13.7% | -8.9% | 11.2% | 2.5% |
| CC1=CC(=O)C(O)C2(C)C(CCC3(C)OCCO3)C=C(O[Si](C)(C)C(C)(C)C)CC12 (stereo unspecified) | 21.6% | -2.5% | 1.2% | 18.4% | 5.15% | 7% |
| O=C(O)CCC(CCC(=O)O)(C(=O)O)C(=O)O | 5.8% | -7.85% | -6.1% | -41% | -0.85% | 2.9% |
| CCC(C)N=C1NS(=O)(=O)c2ccccc21 (stereo unspecified) | 9.5% | -3.3% | -2.4% | 33.2% | -8.55% | 7.85% |
| COCCNC(=O)C(C)O (stereo unspecified) | 1.7% | 3.95% | -4.9% | 19.2% | 17.1% | 6.15% |
| COc1ccc(NC(=O)N2CC3CCN2CC3)cc1 | -7.95% | -10.8% | -12.2% | -21.9% | -12.7% | -16.2% |
| N/C(=N\N=C\c1c[nH]c2cc(C(F)(F)F)ccc2c1=O)NO | -10.9% | -7.45% | 28.4% | 11.1% | 2.9% | 2.25% |
| O=c1c2c(sc3ccccc13)NCN(CCc1ccccc1)C2 | -10.7% | -4.15% | 20.9% | 3.2% | 19.1% | 12.2% |
| C=CCNC(=S)/N=C\c1c(C)[nH]n(-c2ccccc2)c1=O | -23.8% | -27.2% | -24.6% | -17.6% | -17.6% | -5.7% |
| N#CCCCCN1CCCC1 | 32.2% | -8.7% | 3.4% | 12.7% | 10.1% | 9.05% |
| c1ccc2c(C3CO3)c3ccc4ccccc4c3cc2c1 (stereo unspecified) | 99% (active) | 99.5% (active) | 99.5% (active) | 98.8% (active) | 99.2% (active) | 99.2% (active) |
| CC(C)(C)C(=O)N1C(C(=O)O)Cc2ccccc2[C@@H]1Cc1ccccc1 (stereo partly specified) | -6.9% | -7.25% | -16.1% | 22.5% | -11.1% | -29.5% |
| CC(C)=CCC/C(C)=C/CNc1ncnc2c1ncn2C1OC(CO)C(O)C1O (stereo unspecified) | -4.3% | 13.7% | 6.6% | -37% | 12.9% | 27.6% |
| CC(C)CNC(=S)N/N=C/C=C/c1ccc(C(C)C)cc1 | -18.2% | -12.7% | 20.3% | -16.1% | 53.9% | 0.35% |
| CCCCNc1nc(C#N)c(N)s1 | 3.6% | -3.35% | -12.7% | 11.3% | 11.7% | 8.55% |

| SMILES | growth inhibition [1] | growth inhibition [2] | growth inhibition [3] | growth inhibition [4] | growth inhibition [5] | growth inhibition [6] |
| --- | --- | --- | --- | --- | --- | --- |
| OCCCNCc1ccncc1 | 22.8% | -15.8% | -14.6% | 33.5% | -16.2% | -3.55% |
| CC(C)(C)N1CC(C(O)c2ccccc2)C1c1ccccc1 (stereo unspecified) | -8.05% | 0.25% | -17.2% | -13.6% | -11.4% | -2.5% |
| O=C(/C=C/c1ccco1)CCN1CCOCC1 | 8.15% | -4.6% | 24.8% | -44.1% | -7.25% | 13.8% |
| COc1cc(/C=C2\C=Nc3ccccc32)ccc1O | 27.8% | 23.9% | 38% | 20.3% | 40.3% | 35.7% |
| CCC(C)NC(=O)C(C)C (stereo unspecified) | 2.7% | -3.6% | -2.9% | -32.8% | -3.3% | 16.4% |
| O=C(OCc1ccccc1CN1CCCC1)c1cccc(Cl)c1 | 2.8% | -3.75% | -8.1% | -7.2% | 8.35% | 2.65% |
| Cc1nc(N)nc2c1ncn2CCO | 14.6% | 16.1% | 9.6% | -4.25% | 24.9% | 9.85% |
| COc1c2cc3c(cc2nc2occc12)OCO3 | 1.1% | -5.35% | -9.3% | 2.6% | -11.2% | 5.55% |
| O=c1[nH]c2cc([N+](=O)[O-])ccc2nc1/C=C(\O)c1ccc(Cl)cc1 | -23.2% | -22.8% | -20.1% | -9.15% | -12.2% | -36.7% |
| CCCCCCCCCCCCCCCCCC(=O)OCC(COC1OC(CS(=O)(=O)O)C(O)C(O)C1O)OC(=O)CCCCCCCCCCCCCCCCC (stereo unspecified) | 23.6% | 18.4% | 7.2% | 3.25% | -1.95% | 19.6% |
| O=C(O)CCC(=O)NC1c2ccccc2Oc2ccccc21 | -5.9% | -1.75% | 11.6% | -10.2% | 7.85% | 5.95% |
| NC(=O)c1csc(N)n1 | 4.4% | 3.95% | 0% | 3.55% | 9.3% | -7.7% |
| N#Cc1ccc(OCCCCCOc2ccc(C#N)cc2)cc1 | -11.2% | -0.65% | -1.15% | -43.1% | -2.6% | -5.8% |
| c1ccc(CN(CCNc2ccccc2)c2ccccc2)cc1 | 13.2% | 48.4% | 46.2% | 5.1% | 50.6% | 3.7% |
| COc1ccc(N/N=C2\CCOc3ccc(C)cc3C2=O)cc1 | 53.6% | 27.8% | 42.5% | 14.6% | 52% | 46.7% |
| Cc1ccc(SCC(=O)O)c(C)c1 | 27.1% | 17.9% | 18.1% | 14% | 7.65% | -13.5% |
| N#CC(c1ccccc1)c1cccc(C(=O)O)c1 (stereo unspecified) | -16.9% | -13.5% | 5.6% | -20.4% | -25.9% | 5.45% |
| O=C(NCc1ccco1)Nc1ccccc1 | -5.8% | -21.2% | -11.7% | -36% | 7.1% | -7.55% |
| CCCCC(CC)C1OCCS1 (stereo unspecified) | 5.95% | -24.4% | -4.3% | 1.9% | -17% | -10% |
| COCCCNC1=C(C#N)C(=O)NC2(CCCC2)S1 | -35.6% | -35.5% | -18.5% | -2.65% | -30.8% | -17.2% |
